Assay [1] deals with Retinoic acid receptor RXR-alpha (Homo sapiens) (UniProt P19793). Description: ATG_RXRa_TRANS: Attagene TRANS-FACTORIAL HepG2 Assay for human Retinoid X Receptor alpha (RXRa) (AID 2283012; active means hit-call score of the fitted dose curve at least 0.9, where 1 is the maximum). The method, boiled down:
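Read-out: fluorescent reporter-transcript fragments quantified by capillary electrophoresis after RT-PCR. Transiently transfected HepG2 cells carrying GAL4-UAS reporters and NR-GAL4 chimeras were exposed to chemical for 24 h; activity scored as increase over DMSO.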

The target in assay [2] is human Retinoid X Receptor beta (RXRb), RXRB (gene 6257) (UniProt P28702). Put plainly: ATG_RXRb_TRANS: Attagene TRANS-FACTORIAL HepG2 Assay for human Retinoid X Receptor beta (RXRb) (AID 2283013; active means hit-call score of the fitted dose curve at least 0.9, where 1 is the maximum). The method, boiled down: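 Read-out: reporter mRNA induction via RT-PCR plus capillary electrophoresis fluorescence, analysed as signal increase relative to DMSO. Cells were human HepG2, transiently transfected with GAL4-UAS reporter constructs and chimeric receptor-Gal4 fusions, dosed for 24 h.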
Sequence of human Retinoid X Receptor beta (RXRb), RXRB (gene 6257) (P28702 whole entry, looked up, the tested form may be a part): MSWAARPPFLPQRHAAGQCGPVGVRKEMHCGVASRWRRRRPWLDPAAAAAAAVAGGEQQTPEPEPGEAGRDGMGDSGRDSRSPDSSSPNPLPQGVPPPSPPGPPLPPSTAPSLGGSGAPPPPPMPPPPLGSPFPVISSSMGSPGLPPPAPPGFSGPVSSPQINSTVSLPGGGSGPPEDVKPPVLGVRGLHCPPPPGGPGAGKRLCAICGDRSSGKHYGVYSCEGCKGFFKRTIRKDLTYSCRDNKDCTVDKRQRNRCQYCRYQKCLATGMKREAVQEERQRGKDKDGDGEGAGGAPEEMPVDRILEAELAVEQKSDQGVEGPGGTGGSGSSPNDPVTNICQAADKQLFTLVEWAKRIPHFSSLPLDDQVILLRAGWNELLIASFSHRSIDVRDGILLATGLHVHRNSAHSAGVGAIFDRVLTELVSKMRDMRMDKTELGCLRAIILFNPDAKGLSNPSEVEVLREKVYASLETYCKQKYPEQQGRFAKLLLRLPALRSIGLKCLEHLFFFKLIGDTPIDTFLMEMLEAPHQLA

Assay [3] has as its target human Thyroid Receptor alpha (THRa1), THRA (gene 7067) (UniProt P10827). Description: ATG_THRa1_TRANS: Attagene TRANS-FACTORIAL HepG2 Assay for human Thyroid Receptor alpha (THRa1) (AID 2283014; active means hit-call score of the fitted dose curve at least 0.9, where 1 is the maximum). The procedure, abridged: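 Measured here is mRNA from a GAL4-UAS reporter in transfected HepG2 cells carrying a Gal4-fused receptor, 24 h post-dose. DMSO served as negative control and baseline.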

Read-out in assay [4]: E-selectin (Homo sapiens) (UniProt P16581)
Put plainly: BSK_3C_Eselectin: BioMAP Diversity Plus: 3C Assay for Eselectin Biomarker Activity (AID 2283015).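 Further: cell surface E-selectin protein quantified by ELISA 24 h after dosing.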 The following applies: primary human endothelial cells (HUVEC); actives raise or lower the signal. The method, boiled down: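 Endpoint derived by bidirectional fitting against DMSO vehicle; signal is ELISA-detected E-selectin from primary HUVEC at 24 h post-dosing, with parallel SRB staining (0.1% SRB, 560 nm) flagging cytotoxicity.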

Read-out in assay [5]: Interleukin-1 alpha (IL1a), IL1A (gene 3552)
Put plainly: BSK_BE3C_IL1a: BioMAP Diversity Plus: BE3C Assay for Interleukin-1 alpha (IL1a) Biomarker Activity (AID 2283016). The following applies: primary human bronchial epithelial cells; actives raise or lower the signal. The method, boiled down:
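ELISA read-out of IL-1a from human lung bronchial epithelial primary cells, 24 h post-dose. Gain or loss of signal fitted relative to DMSO negative control.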

Read-out in assay [6]: Monocyte Chemoattractant Protein-1 (MCP1), CCL2 (gene 6347)
Description: BSK_3C_MCP1: BioMAP Diversity Plus: 3C Assay for Monocyte Chemoattractant Protein-1 (MCP1) Biomarker Activity (AID 2283017). The conditions noted are these: primary human endothelial cells (HUVEC); actives raise or lower the signal. The method, boiled down:
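Using human vascular primary endothelium, researchers measured MCP-1 by ELISA 24 h after treatment, with DMSO serving as negative control for bidirectional fitting.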

Read-out in assay [7]: Monocyte Chemoattractant Protein-1 (MCP1), CCL2 (gene 6347)
Description: BSK_4H_MCP1: BioMAP Diversity Plus: 4H Assay for Monocyte Chemoattractant Protein-1 (MCP1) Biomarker Activity (AID 2283018). The following applies: primary human endothelial cells (HUVEC); actives raise or lower the signal. The method, boiled down:
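HUVEC primary cells, 24 h post-dose, MCP-1 by ELISA. Gain or loss of signal fitted bidirectionally vs DMSO baseline. Cytotoxicity: SRB stain (0.1% after 10% TCA fixation), read 560 nm, parallel cultures.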

Read-out in assay [8]: Human Leukocyte Antigen - DR isotype (HLADR), HLA-DRA (gene 3122)
Description: BSK_3C_HLADR: BioMAP Diversity Plus: 3C Assay for Human Leukocyte Antigen - DR isotype (HLADR) Biomarker Activity (AID 2283019).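 On outcome: ELISA of cell-surface HLA-DR on HUVEC 24 h after dosing.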 The following applies: primary human endothelial cells (HUVEC); actives raise or lower the signal. The method, boiled down:
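Compound added to primary HUVEC cultures, 24 h incubation, then HLA-DR determined by ELISA; endpoint derived by bidirectional fitting relative to DMSO negative control.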

Read-out in assay [9]: Interleukin-8 (IL8), CXCL8 (gene 3576)
Description: BSK_3C_IL8: BioMAP Diversity Plus: 3C Assay for Interleukin-8 (IL8) Biomarker Activity (AID 2283020). The conditions noted are these: primary human endothelial cells (HUVEC); actives raise or lower the signal. The method, boiled down: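 HUVEC, 3C stimulation; 24 h compound exposure; IL-8 read by ELISA; gain or loss of signal fitted relative to DMSO control.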

Read-out in assay [10]: Monokine induced gamma interferon (MIG), CXCL9 (gene 4283)
Put plainly: BSK_3C_MIG: BioMAP Diversity Plus: 3C Assay for Monokine induced gamma interferon (MIG) Biomarker Activity (AID 2283021). The following applies: primary human endothelial cells (HUVEC); actives raise or lower the signal. The procedure, abridged:
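HUVEC, 3C system; 24 h chemical exposure; MIG by ELISA; bidirectional fit vs DMSO baseline.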

Assay [11] can be described thus: BSK_3C_SRB: Viability Assessment in the BioMAP Diversity Plus: 3C Assay (AID 2283023).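 Further: fitted both ways against DMSO so a hit may be signal rise or drop.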 The conditions noted are these: primary human endothelial cells (HUVEC). The procedure, abridged:
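Overt cytotoxicity is gauged in parallel confluent HUVEC cultures by SRB total-protein staining at the time of biomarker measurement, 24 h after dosing. Gain or loss of signal is fitted versus DMSO.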

Read-out in assay [12]: Matrix Metallopeptidase 1 (MMP1), MMP1 (gene 4312)
Put plainly: BSK_BE3C_MMP1: BioMAP Diversity Plus: BE3C Assay for Matrix Metallopeptidase 1 (MMP1) Biomarker Activity (AID 2283024). The conditions noted are these: primary human bronchial epithelial cells; actives raise or lower the signal. The procedure, abridged:
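ELISA read-out of MMP1 in human lung bronchial epithelial primary cultures, 24 h post-dose; bidirectional curve fit vs DMSO baseline, gain or loss of signal scored.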

Assay [13] in a line: BSK_3C_Vis: BioMAP Diversity Plus: 3C Assay for Morphology Visualization (AID 2283025).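 Further: fitted both ways so gain or loss versus DMSO counts.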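 On AC50: light microscopy image of cell morphology used as background control.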 The following applies: primary human endothelial cells (HUVEC). The method, boiled down:
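HUVEC, 3C system; light microscopy of morphology at 24 h post-dose. Bidirectional fit vs DMSO baseline. Secondary readout, background-control function.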

Read-out in assay [14]: Pselectin, SELP (gene 6403)
Put plainly: BSK_4H_Pselectin: BioMAP Diversity Plus: 4H Assay for Pselectin Biomarker Activity (AID 2283026). The conditions noted are these: primary human endothelial cells (HUVEC); actives raise or lower the signal. The procedure, abridged: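 HUVEC, 24 h chemical exposure; P-selectin read by ELISA. Bidirectional curve fit vs DMSO baseline; gain or loss of signal scored.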

A short description of assay [15]: BSK_4H_SRB: Viability Assessment in the BioMAP Diversity Plus: 4H Assay (AID 2283027).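 Further: cells exposed to compound for 24 h before staining.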 The conditions noted are these: primary human endothelial cells (HUVEC). The method, boiled down: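 Cytotoxicity readout: sulforhodamine B (0.1%) staining of total protein after 10% TCA fixation, measured at 560 nm in human umbilical vein endothelium at 24 h. DMSO set the baseline; fitting was bidirectional.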

Assay [16] can be described thus: BSK_BE3C_SRB: Viability Assessment in the BioMAP Diversity Plus: BE3C Assay (AID 2283028).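 Further: measured 24 h after chemical dosing.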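 On AC50: fitted both ways so AC50 may mark signal gain or loss versus DMSO.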 The following applies: primary human bronchial epithelial cells. The method, boiled down:
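SRB total-protein staining (0.1%, after TCA fixation) of chemically dosed human bronchial epithelial primary cells at 24 h; DMSO serves as the negative control for bidirectional curve fitting.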

Read-out in assay [17]: Thrombomodulin, THBD (gene 7056)
Description: BSK_3C_Thrombomodulin: BioMAP Diversity Plus: 3C Assay for Thrombomodulin Biomarker Activity (AID 2283029). The following applies: primary human endothelial cells (HUVEC); actives raise or lower the signal. The procedure, abridged:
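HUVEC, 3C conditions; compound 24 h; thrombomodulin by ELISA; bidirectional curve fit vs DMSO baseline; parallel SRB total-protein staining for cytotoxicity.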

Read-out in assay [18]: Urokinase-type plasminogen activator receptor (uPAR), PLAUR (gene 5329)
Put plainly: BSK_4H_uPAR: BioMAP Diversity Plus: 4H Assay for Urokinase-type plasminogen activator receptor (uPAR) Biomarker Activity (AID 2283030). The following applies: primary human endothelial cells (HUVEC); actives raise or lower the signal. The procedure, abridged:
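Endpoint derived via bidirectional curve fitting against DMSO baseline; readout was ELISA detection of uPAR on umbilical vein endothelial cells at 24 h post-treatment, with SRB-stained parallel cultures assessing cytotoxicity.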

Read-out in assay [19]: Vascular endothelial growth factor receptor 2 (Homo sapiens) (UniProt P35968)
Put plainly: BSK_4H_VEGFRII: BioMAP Diversity Plus: 4H Assay for Vascular endothelial growth factor receptor 2 (VEGFR2) Biomarker Activity (AID 2283031). The following applies: primary human endothelial cells (HUVEC); actives raise or lower the signal. The method, boiled down: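 In this multiplexed HUVEC system, biomarker ELISA was performed after 24 h chemical exposure. Parallel SRB staining (TCA fixation, 560 nm) tracked cytotoxicity; DMSO served as baseline.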

For assay [20], the target named is human Vitamin D Receptor (VDR), VDR (gene 7421) (UniProt P11473). Put plainly: ATG_VDR_TRANS: Attagene TRANS-FACTORIAL HepG2 Assay for human Vitamin D Receptor (VDR) (AID 2283022; active means hit-call score of the fitted dose curve at least 0.9, where 1 is the maximum). The procedure, abridged:
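Multiplexed TRANS reporter in HepG2; 24 h treatment; reporter mRNA by RT-PCR plus capillary electrophoresis; upregulation scored relative to DMSO.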

Each structure is given as a SMILES string. Where “and” joins values, the source holds several entries; their conditions need not be identical. Identical values can stand only once. Records with an inconclusive call do not appear. The source holds several records for some structures; these can differ, active in one and inactive in another. Calls of active or inactive are those of the source. How the source made its calls, unless noted: active means hit-call score of the fitted dose curve at least 0.9, where 1 is the maximum; inactive means score below 0.9.

As usually defined, the AC50 is the midpoint of the concentration-response curve, whichever way the signal moves.

Sequence of E-selectin (Homo sapiens) (P16581 whole entry, looked up): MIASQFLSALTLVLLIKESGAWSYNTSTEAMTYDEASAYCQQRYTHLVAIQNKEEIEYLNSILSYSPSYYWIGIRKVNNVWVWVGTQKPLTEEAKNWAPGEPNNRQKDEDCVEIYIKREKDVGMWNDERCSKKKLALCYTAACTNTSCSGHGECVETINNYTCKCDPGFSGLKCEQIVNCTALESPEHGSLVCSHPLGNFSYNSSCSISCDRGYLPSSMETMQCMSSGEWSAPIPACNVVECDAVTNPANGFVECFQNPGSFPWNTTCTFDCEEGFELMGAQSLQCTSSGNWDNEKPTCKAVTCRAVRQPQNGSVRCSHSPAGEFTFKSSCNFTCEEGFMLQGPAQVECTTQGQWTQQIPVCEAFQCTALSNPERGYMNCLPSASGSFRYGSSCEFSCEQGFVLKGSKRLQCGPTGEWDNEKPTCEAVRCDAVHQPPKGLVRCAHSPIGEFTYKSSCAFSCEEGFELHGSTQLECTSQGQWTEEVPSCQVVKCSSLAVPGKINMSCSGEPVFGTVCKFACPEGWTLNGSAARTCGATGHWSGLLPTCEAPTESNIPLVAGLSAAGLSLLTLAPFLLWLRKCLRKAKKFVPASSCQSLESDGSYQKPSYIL
Sequence of human Vitamin D Receptor (VDR), VDR (gene 7421) (P11473 whole entry, looked up): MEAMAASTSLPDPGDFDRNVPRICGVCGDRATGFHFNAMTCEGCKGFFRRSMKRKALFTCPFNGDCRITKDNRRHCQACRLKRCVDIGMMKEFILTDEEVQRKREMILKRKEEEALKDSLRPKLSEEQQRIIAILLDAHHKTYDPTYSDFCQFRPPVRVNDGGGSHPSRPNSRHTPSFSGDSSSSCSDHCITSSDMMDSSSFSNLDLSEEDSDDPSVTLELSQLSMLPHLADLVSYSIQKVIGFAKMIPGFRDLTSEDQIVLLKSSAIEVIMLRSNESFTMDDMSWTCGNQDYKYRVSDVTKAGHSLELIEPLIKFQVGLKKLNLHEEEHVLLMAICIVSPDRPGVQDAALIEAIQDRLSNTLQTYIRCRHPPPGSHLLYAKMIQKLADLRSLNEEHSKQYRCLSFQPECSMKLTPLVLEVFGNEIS
Sequence of human Thyroid Receptor alpha (THRa1), THRA (gene 7067) (P10827 whole entry, looked up, the tested form may be a part): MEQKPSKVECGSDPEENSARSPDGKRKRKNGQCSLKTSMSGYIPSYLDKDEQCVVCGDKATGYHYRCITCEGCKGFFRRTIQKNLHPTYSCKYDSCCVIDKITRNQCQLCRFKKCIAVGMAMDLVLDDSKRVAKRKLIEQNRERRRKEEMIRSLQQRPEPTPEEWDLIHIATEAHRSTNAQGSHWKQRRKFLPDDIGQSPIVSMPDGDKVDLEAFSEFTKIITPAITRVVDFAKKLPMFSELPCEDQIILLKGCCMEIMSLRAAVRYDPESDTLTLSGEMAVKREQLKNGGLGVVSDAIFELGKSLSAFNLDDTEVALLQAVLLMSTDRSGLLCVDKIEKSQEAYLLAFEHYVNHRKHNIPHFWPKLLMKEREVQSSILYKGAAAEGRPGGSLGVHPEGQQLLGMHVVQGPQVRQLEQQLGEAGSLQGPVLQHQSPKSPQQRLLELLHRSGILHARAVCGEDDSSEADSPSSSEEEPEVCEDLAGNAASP
Sequence of Retinoic acid receptor RXR-alpha (Homo sapiens) (P19793 whole entry, looked up, the tested form may be a part): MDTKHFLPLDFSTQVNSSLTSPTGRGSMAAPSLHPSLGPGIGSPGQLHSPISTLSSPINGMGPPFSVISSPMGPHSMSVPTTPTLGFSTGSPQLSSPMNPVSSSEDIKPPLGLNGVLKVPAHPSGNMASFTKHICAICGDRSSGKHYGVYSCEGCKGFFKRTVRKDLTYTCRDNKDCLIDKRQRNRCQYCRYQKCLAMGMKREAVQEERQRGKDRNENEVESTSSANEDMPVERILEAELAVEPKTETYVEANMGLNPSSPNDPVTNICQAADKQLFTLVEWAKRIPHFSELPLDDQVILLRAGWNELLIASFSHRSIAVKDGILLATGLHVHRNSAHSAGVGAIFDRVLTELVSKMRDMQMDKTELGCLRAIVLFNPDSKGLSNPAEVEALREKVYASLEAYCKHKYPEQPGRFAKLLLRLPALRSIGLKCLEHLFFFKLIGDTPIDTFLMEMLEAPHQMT

As to `CC(C)(c1ccc(O)cc1)c1ccc(O)cc1`, the call in assay [1], in assay [2], in assay [3], in [4], in [5] and in [6] was inactive. Besides, the outcome in assay [7], in assay [8], in [9], in [10], in assay [11] and in [12] was inactive. Besides, the result in assay [13], in assay [14], in [15], in assay [16], in assay [17] and in [18] was inactive. The result in [19] was inactive. Further, the half-maximal activity concentration (AC50) in assay [2] is 0.00419 µM (active); in assay [11] it was 14.2 µM (active); in assay [13] it was 39.6 µM (active) and 20 µM (active); in assay [16], 24 µM (active).

For the molecule `CN(C)C(=O)Nc1ccc(Cl)c(Cl)c1`, the outcome in assay [1], in assay [2], in [3], in assay [4], in assay [5] and in [6] was inactive. In addition, the outcome in assay [7], in [8], in [10], in assay [11], in [12] and in assay [13] was inactive. The result in assay [14], in assay [15], in assay [16], in assay [17], in assay [18] and in [19] was inactive.

In the case of `CC1(C)C(C=C(Cl)Cl)C1C(=O)OCc1cccc(Oc2ccccc2)c1` (configuration not stated), the molecule was classed as inactive in [1], in assay [2], in assay [3], in assay [4], in assay [5] and in assay [6]. For the same molecule, the result in assay [7], in [9], in [10], in [20], in assay [12] and in assay [14] was inactive. Further, the result in assay [15], in assay [16], in assay [17], in [18] and in [19] was inactive. Besides, the AC50 in [8] was 5.44 µM (active); in [11], 6.15 µM (active); in assay [13], 20 µM (active).

Regarding `CCCCC(CC)COC(=O)c1ccccc1C(=O)O` (configuration not stated), the result in assay [1], in assay [2], in assay [3], in assay [4], in assay [5] and in assay [6] was inactive. The outcome in [7], in assay [8], in assay [9], in assay [10], in assay [11] and in assay [12] was inactive. The outcome in assay [13], in [14], in assay [15], in assay [16], in assay [17] and in assay [18] was inactive. In addition, the result in assay [19] was inactive.

On to `C#C[C@]1(O)CC[C@H]2[C@@H]3CCC4=CC(=O)CC[C@@H]4[C@H]3CC[C@@]21CC`, for which the outcome in assay [1], in [2], in [3], in assay [4], in assay [5] and in assay [6] was inactive. Also, the result in assay [7], in assay [10], in [20], in assay [11], in [13] and in assay [14] was inactive. Besides, the result in [15], in [16], in assay [17], in [18] and in assay [19] was inactive. Further, the figures for the AC50 in assay [8] and in assay [12] were 20 µM (active) and 3.16 µM (active), respectively.

Regarding `CCC(O)=C1C(=O)CC(C(=O)O)CC1=O` (configuration not stated), the outcome in assay [1], in assay [2], in [3], in assay [4], in [5] and in assay [6] was inactive. In addition, the result in assay [7], in assay [8], in assay [10], in [11], in assay [12] and in assay [13] was inactive. For the same molecule, the result in assay [14], in assay [15], in assay [16], in assay [17], in [18] and in assay [19] was inactive.

(Values after PubChem BioAssay (EPA / NIEHS).)
